Data taken from the supplement of paper PMC11865577.
Counter-ions that a name gives are not always drawn.

Key:
Assay in all cases: normalised indicator fluorescence (fraction of RNA + indicator signal without compound); higher = less displacement of indicator (weaker competition)
Conditions in all cases: compound concentration: 5 uM, 30 min
hsa-mir-191 loop = tested on: hsa-mir-191 loop
Outline: (§1)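 For the displacement screen, RNA and a TO-PRO-1 or TO-PRO-3 indicator were held in 20 mM phosphate pH 7.0 with 20 mM NaCl and 80 mM KCl in 96-well plates. After adding 0.25 μL of each 1 mM DMSO stock (about 5 uM final) and waiting 30 min, fluorescence was measured on an Infinite 200 PRO with excitation at 485 or 620 nm. Each value is the mean of two independent experiments, expressed as blank-subtracted indicator fluorescence relative to the no-compound RNA-plus-indicator signal.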

hsa-mir-21 loop = tested on: hsa-mir-21 loop
Outline: as §1

hsa-mir-221 loop = tested on: hsa-mir-221 loop
Outline: as §1

hsa-mir-374a loop = tested on: hsa-mir-374a loop
Outline: as §1

hsa-mir-6850 loop = tested on: hsa-mir-6850 loop
Outline: as §1

[1] = indicator: TO-PRO-1 0.1 uM, RNA concentration: 0.1 uM
[2] = indicator: TO-PRO-3 0.5 uM, RNA concentration: 0.5 uM

Row | SMILES | normalised indicator fluorescence (hsa-mir-191 loop; [1]) | normalised indicator fluorescence (hsa-mir-191 loop; [2]) | normalised indicator fluorescence (hsa-mir-21 loop; [1]) | normalised indicator fluorescence (hsa-mir-21 loop; [2]) | normalised indicator fluorescence (hsa-mir-221 loop; [1]) | normalised indicator fluorescence (hsa-mir-221 loop; [2]) | normalised indicator fluorescence (hsa-mir-374a loop; [1]) | normalised indicator fluorescence (hsa-mir-374a loop; [2]) | normalised indicator fluorescence (hsa-mir-6850 loop; [1]) | normalised indicator fluorescence (hsa-mir-6850 loop; [2])
1 | CC1(C)C=Cc2c(ccc3c2OC[C@@H](c2ccc(O)cc2O)C3)O1 [Glabridin] | 1.07 | 1.05 | 1.05 | 1.03 | 1.04 | 1 | 1.13 | 1.2 | 0.981 | 1.01
2 | CNC(=O)c1ccc(C)c(-n2c(C)cc(OCc3ccc(F)cc3F)c(Br)c2=O)c1 | 1.02 | 1.03 | 1.03 | 1.02 | 1.19 | 1.05 | 1 | 1.08 | 0.914 | 1.04
3 | CC(C)N(CCCCOCC(=O)NS(C)(=O)=O)c1cnc(-c2ccccc2)c(-c2ccccc2)n1 [Selexipag] | 1.04 | 1.01 | 1.07 | 1.07 | 1.05 | 1.12 | 1.14 | 1.11 | 1.1 | 1.09
4 | C[C@@H]1O[C@@H](O[C@H]2[C@H](Oc3cc(O)c4c(c3)O[C@H](c3ccc(O)cc3)CC4=O)O[C@H](CO)[C@@H](O)[C@@H]2O)[C@H](O)[C@H](O)[C@H]1O [Naringin] | 0.96 | 1.09 | 0.933 | 1.08 | 1.06 | 1.04 | 1.14 | 1.21 | 0.897 | 1.09
5 | Cc1c(C)c2c(c(C)c1O)CCC(C)(C(=O)O)O2 (stereo not drawn) [Trolox] | 1.03 | 1.05 | 1.02 | 0.957 | 1.05 | 1.12 | 1.11 | 1.22 | 1.02 | 1.07
6 | Oc1ccc(OCc2ccccc2)cc1 [Monobenzone] | 0.997 | 1.15 | 0.955 | 1.11 | 1.03 | 1.17 | 1.27 | 1.27 | 0.909 | 1.06
7 | C[C@H](CCC(=O)NCCS(=O)(=O)O)[C@H]1CC[C@H]2[C@@H]3[C@@H](O)C[C@@H]4C[C@H](O)CC[C@]4(C)[C@H]3CC[C@]12C [Tauroursodeoxycholic Acid] | 1.03 | 1.01 | 0.892 | 1.01 | 1.02 | 1.05 | 1.06 | 1.13 | 0.975 | 1.02
8 | C[C@H]1[C@H](C)CC[C@]2(C(=O)O[C@@H]3O[C@H](CO[C@@H]4O[C@H](CO)[C@@H](O[C@@H]5O[C@H](C)[C@H](O)[C@@H](O)[C@H]5O)[C@H](O)[C@H]4O)[C@@H](O)[C@H](O)[C@H]3O)CC[C@]3(C)C(=CC[C@@H]4[C@@]5(C)C[C@@H](O)[C@H](O)[C@@](C)(CO)[C@@H]5CC[C@]43C)[C@H]12 [Asiaticoside] | 1.02 | 1.03 | 0.968 | 0.996 | 0.992 | 1.03 | 1.09 | 1.16 | 1.03 | 1.11
9 | N=C(NCCCCCCNC(=N)NC(=N)Nc1ccc(Cl)cc1)NC(=N)Nc1ccc(Cl)cc1 [Chlorhexidine] | 0.988 | 1.04 | 1.05 | 1 | 0.96 | 0.994 | 1.05 | 1.05 | 0.83 | 1.07
10 | Cc1cc(NC(=O)c2cccc(NC(=O)/C=C/CN(C)C)c2)ccc1Nc1nccc(-c2cccnc2)n1 | 1.03 | 1.05 | 0.972 | 1.01 | 1.04 | 1.02 | 1.08 | 1.05 | 1.06 | 0.942
11 | C[C@@H]1O[C@@H](Oc2c(-c3cc(O)c(O)c(O)c3)oc3cc(O)cc(O)c3c2=O)[C@H](O)[C@H](O)[C@H]1O [Myricetrin] | 0.952 | 1.05 | 0.962 | 1.07 | 0.97 | 1.09 | 1.07 | 1.17 | 0.944 | 1.08
12 | Nc1ncnc2c1ncn2[C@@H]1O[C@H](CO)[C@@H](O)[C@@H]1O [Vidarabine] | 1.03 | 1.07 | 1.03 | 1.04 | 1.03 | 1.04 | 1.16 | 1.15 | 1 | 1.06
13 | CCc1cc(C(N)=S)ccn1 [Ethinamide] | 1.07 | 1.01 | 1.1 | 1.04 | 1.04 | 1.07 | 1.18 | 1.2 | 1.04 | 1.05
14 | O=C1CCc2ccccc2C1 [Beta-Tetralone] | 1.04 | 1.06 | 1.05 | 1.04 | 1.04 | 1.06 | 1.07 | 1.02 | 0.996 | 1.08
15 | CC(=O)c1ccc(S(=O)(=O)NC(=O)NC2CCCCC2)cc1 [Acetohexamide] | 0.972 | 1.04 | 0.846 | 1.09 | 1.08 | 1.05 | 1.18 | 1.21 | 0.908 | 1.08
16 | COC1=C(OC)C(=O)C(CCCCCCCCCCO)=C(C)C1=O [Idebenone] | 1.04 | 1.05 | 0.937 | 1.04 | 1.02 | 1.04 | 1.04 | 1.03 | 0.917 | 1.02
17 | CC1=C[C@]2(O)O[C@@]3(CC2=C(C)C)[C@@H](C)CC[C@@H]13 [Curcumenol] | 1 | 1.02 | 1.06 | 1.04 | 1.01 | 1.31 | 1.08 | 1.33 | 1.02 | 0.985
18 | CC(C)c1cc(-c2n[nH]c(=O)n2-c2ccc3c(ccn3C)c2)c(O)cc1O [Ganetespib] | 1.04 | 1.03 | 1 | 1.04 | 1.03 | 1.08 | 1.07 | 1.14 | 0.915 | 1

Row | SMILES | normalised indicator fluorescence (hsa-mir-191 loop; [1]) | normalised indicator fluorescence (hsa-mir-191 loop; [2]) | normalised indicator fluorescence (hsa-mir-21 loop; [1]) | normalised indicator fluorescence (hsa-mir-21 loop; [2]) | normalised indicator fluorescence (hsa-mir-221 loop; [1]) | normalised indicator fluorescence (hsa-mir-221 loop; [2]) | normalised indicator fluorescence (hsa-mir-374a loop; [1]) | normalised indicator fluorescence (hsa-mir-374a loop; [2]) | normalised indicator fluorescence (hsa-mir-6850 loop; [1]) | normalised indicator fluorescence (hsa-mir-6850 loop; [2])
19 | CC(C)=CCC[C@](C)(O[C@@H]1O[C@H](CO)[C@@H](O)[C@H](O)[C@H]1O)[C@H]1CC[C@]2(C)[C@@H]1[C@H](O)C[C@@H]1[C@@]3(C)CC[C@H](O)C(C)(C)[C@@H]3[C@@H](O[C@@H]3O[C@H](CO)[C@@H](O)[C@H](O)[C@H]3O[C@@H]3OC[C@@H](O)[C@H](O)[C@H]3O)C[C@]12C [Notoginsenoside R1] | 1.04 | 1.01 | 1 | 0.991 | 1.15 | 0.995 | 1.21 | 1.09 | 0.982 | 1.01
20 | O=c1cc(-c2ccc(O)c(-c3c(O)cc(O)c4c(=O)cc(-c5ccc(O)cc5)oc34)c2)oc2cc(O)cc(O)c12 [Amentoflavone] | 0.994 | 1.42 | 1.16 | 1.23 | 1.19 | 1.17 | 1.29 |  | 1.07 | 1.03
21 | Cc1cc(C(C)(C)C)c(O)c(C(C)(C)C)c1 | 1.01 | 1.04 | 1.04 | 1 | 1.05 | 1.12 | 1.11 | 1.19 | 0.924 | 1.06
22 | Nc1c(Br)cc(Br)cc1CN[C@H]1CC[C@H](O)CC1 [Ambroxol] | 0.949 | 1.04 | 0.88 | 1.17 | 1.04 | 1.02 | 1.16 | 1.12 | 0.965 | 1.06
23 | N#Cc1c(NC(=O)c2cccc3ccccc23)sc2c1CCCC2 | 1.04 | 0.988 | 1.02 | 1.01 | 0.919 | 1.02 |  | 0.983 | 1.08 | 1.02
24 | CO[C@@H]1[C@H](N(C)C(=O)c2ccccc2)C[C@H]2O[C@]1(C)n1c3ccccc3c3c4c(c5c6ccccc6n2c5c31)C(=O)NC4 [Midostaurin] | 1.16 | 1.04 | 1.09 | 1.06 | 1.18 | 0.972 |  | 1.43 | 1.02 | 1.02
25 | CC(C)c1cc(C(C)C)c(CC(=O)NS(=O)(=O)Oc2c(C(C)C)cccc2C(C)C)c(C(C)C)c1 [Avasimibe] | 1.05 | 1.12 | 0.952 | 1.08 | 1.05 | 1.03 | 1.08 |  | 0.985 | 0.948
26 | Oc1cc(O)c2c(c1)O[C@H](c1ccc(O)c(O)c1)[C@@H](O)C2 [(+)-Catechin Hydrate] | 0.971 | 1.07 | 0.941 | 1.02 | 1.02 | 1.13 | 1.15 | 1.22 | 0.975 | 1.09
27 | C[C@H]1[C@H](C)CC[C@]2(C(=O)O)CC[C@]3(C)C(=CC[C@@H]4[C@@]5(C)C[C@@H](O)[C@H](O)[C@@](C)(CO)[C@@H]5CC[C@]43C)[C@H]12 [Asiatic acid] | 0.974 | 1.01 | 0.904 | 1.07 | 1.03 | 0.961 | 1.15 | 1.06 | 0.846 | 1.03
28 | O=C(O)CCc1ccc(O)cc1O [Hydroumbellic acid] | 1.11 | 1.05 | 0.973 | 1.06 | 0.989 | 1.16 | 1.1 | 1.13 | 1.1 | 1.04
29 | CNc1ccc([N+](=O)[O-])c(Nc2ccc3[nH]ncc3c2)n1 | 0.903 | 0.996 | 0.899 | 1.02 | 0.959 | 1.15 | 1.1 | 1.35 | 0.93 | 0.929
30 | O=C(O)C(O)Cc1ccc(O)c(O)c1 (stereo not drawn) [Sodium Danshensu] | 0.941 | 1.02 | 0.888 | 1.05 | 0.976 | 1.05 | 1.07 | 0.994 | 0.964 | 1.08
31 | COc1ccc([C@@H]2OC[C@H]3[C@@H]2CO[C@@H]3c2ccc(O[C@@H]3O[C@H](CO)[C@@H](O)[C@H](O)[C@H]3O)c(OC)c2)cc1OC [Forsythin] | 1.06 | 1.04 | 0.926 | 0.988 | 0.939 | 1.04 | 1.09 | 1.09 | 0.927 | 1.07
32 | O=CN1CC/C(=C/c2ccc3c(c2)OCO3)C1=O | 1.04 | 1.04 | 0.922 | 1.01 | 1.03 | 0.986 | 1.1 | 1.08 | 1 | 1.03
33 | C/C1=C/CC[C@H](C)C(=O)C[C@@H](C(C)C)C(=O)C1 [Curdione] | 1.05 | 1.02 | 1.04 | 1.09 | 1.05 | 1.16 | 1.07 | 1.26 | 1.14 | 1.06
34 | Cn1cc(C2=C(c3cn(CCCSC(=N)N)c4ccccc34)C(=O)NC2=O)c2ccccc21 [Ro 31-8220 Mesylate] | 1.38 | 0.894 |  | 0.929 |  | 0.947 |  | 1.02 | 1.08 | 0.859
35 | CCNC(=O)c1[nH]nc(-c2cc(Cl)c(O)cc2O)c1-c1ccc(OC)cc1 | 1.01 | 1.05 | 1.05 | 1.06 | 1.02 | 0.975 | 1.11 | 1.11 | 0.952 | 1.05
36 | C1CCN2C[C@@H]3C[C@@H](CN4CCCC[C@@H]34)[C@H]2C1 [(-)-Sparteine sulfate pentahydrate] | 0.913 | 1.02 | 0.863 | 1.2 | 1.09 | 1.06 | 1.14 | 1.14 | 0.921 | 1.05
